The results in this text go back to PubChem BioAssay (NCI).

About 83,000 compounds went through this panel and 20% of them were active in at least one assay; those are over-represented in the sample as a whole.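 Step 1: grow cells in 96-well plates. Step 2: add test compound at a single concentration. Step 3: incubate 48 h. Step 4: record percent growth.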 Values without a mark were called inactive. Activity calls are given as the source filed them. How the source made its calls: active means growth percent below 10; inactive means the rest.

Test systems include SK-MEL-2 melanoma; EKVX NSCLC; SN12C renal; UO-31 renal; TK-10 renal; ACHN renal; CAKI-1 renal; A498 renal; CCRF-CEM leukemia; MOLT-4 leukemia; RPMI-8226 leukemia; OVCAR-8 ovarian; OVCAR-5 ovarian; OVCAR-4 ovarian; SK-OV-3 ovarian; IGROV1 ovarian; HS 578T breast; NCI/ADR-RES ovarian; SR leukemia; OVCAR-3 ovarian.
Common to all, as to assay: NCI-60 one-dose screen, 48 h (100 = growth as untreated, 0 = no growth, -100 = all killed)
Details in all cases: 10 µM unless noted

For the molecule `COc1ccc(-c2nn(-c3ccccc3)cc2/C=C2\SC(=O)NC2=O)cc1`, the growth was 100% with SK-MEL-2 melanoma; 85.2% in the test on EKVX NSCLC; 90.8% in the test with SN12C renal; 80% in the test on UO-31 renal; 99.7% in the test with TK-10 renal; 96% in the test on ACHN renal. Also, the growth with CAKI-1 renal was 83.2%; in the test with A498 renal, 72%; in the test with CCRF-CEM leukemia it was 91.9%; with MOLT-4 leukemia, 96.4%; in the test with RPMI-8226 leukemia, 78.7%; in the test with OVCAR-8 ovarian, 101%. Moreover, the growth is 99.4% in the test on OVCAR-5 ovarian; 89.5% in the test on OVCAR-4 ovarian; 93.3% with SK-OV-3 ovarian; 103% with IGROV1 ovarian; 106% with HS 578T breast; 106% with NCI/ADR-RES ovarian.

In the case of `O=S(=O)(Nc1ccc(F)c(Cl)c1)c1ccc(-c2cnc(C3CC3)o2)cc1`, the growth is 38% with SK-MEL-2 melanoma; 32.2% with EKVX NSCLC; 49.9% in the test on SN12C renal; 41.8% with UO-31 renal; 44% with TK-10 renal; 44.5% with ACHN renal. For the same molecule, the growth is 32.5% in the test on CAKI-1 renal; -14.5% (active) in the test on A498 renal; 19.6% in the test with CCRF-CEM leukemia; 29.5% with MOLT-4 leukemia; 19.3% with RPMI-8226 leukemia; 21.7% in the test on OVCAR-8 ovarian. Besides, the growth is 34.4% in the test on OVCAR-5 ovarian; 39.1% in the test on OVCAR-4 ovarian; 35.1% with SK-OV-3 ovarian; 27.3% in the test on IGROV1 ovarian; 11.3% with HS 578T breast; -17% (active) in the test on NCI/ADR-RES ovarian.

For the molecule `O=C1Nc2c(ccc(Cl)c2Cl)/C1=C/c1cc(Br)c(O)c(Br)c1`, the growth is 73.2% in the test with SK-MEL-2 melanoma; 47.3% in the test with EKVX NSCLC; 80.2% in the test with SN12C renal; 60.4% in the test with UO-31 renal; 96.7% with TK-10 renal; 70.8% in the test on ACHN renal. Besides, the growth in the test with CAKI-1 renal was 46.8%; with CCRF-CEM leukemia it was 69%; with MOLT-4 leukemia it was 63.8%; with SR leukemia it was 39.3%; in the test on RPMI-8226 leukemia, 14.8%; in the test on OVCAR-8 ovarian, 51.4%. The growth in the test on OVCAR-5 ovarian is 87.1%; in the test on OVCAR-4 ovarian it was 64.9%; with SK-OV-3 ovarian it was 63%; in the test on IGROV1 ovarian, 47%; in the test on OVCAR-3 ovarian, 27.3%; with HS 578T breast, 43.5%. Further, the growth in the test on NCI/ADR-RES ovarian is 32.4%.

Take `CC/C=C\C[C@H](F)C/C=C1/C(=O)C=C[C@@H]1C/C=C\CCCC(=O)OC`: the growth was 41% in the test on SK-MEL-2 melanoma; 31.6% in the test on EKVX NSCLC; -14.4% (active) in the test with SN12C renal; -4.75% (active) in the test with UO-31 renal; 50.4% with TK-10 renal; -52% (active) in the test on ACHN renal. Moreover, the growth is 9.44% (active) in the test with CAKI-1 renal; -21.4% (active) in the test on CCRF-CEM leukemia; -23.5% (active) in the test with MOLT-4 leukemia; -25.8% (active) in the test on SR leukemia; -10.4% (active) with RPMI-8226 leukemia; -15.4% (active) in the test with OVCAR-8 ovarian. Moreover, the growth in the test with OVCAR-5 ovarian is 68.2%; in the test with OVCAR-4 ovarian, 24.2%; in the test on SK-OV-3 ovarian, 50.3%; in the test with IGROV1 ovarian it was 10.6%; with OVCAR-3 ovarian it was -13.2% (active); with HS 578T breast it was 45.2%. Besides, the growth in the test on NCI/ADR-RES ovarian is 14.2%.

Consider `C=C1CCC2C3(C)COC(C)(C)OC3CCC2(C)C1C/C=C1/C(=O)OCC1OC(C)=O` (stereo not drawn), for which the growth with SK-MEL-2 melanoma is 49.2%; with EKVX NSCLC, 53.5%; in the test with SN12C renal, 33%; in the test with UO-31 renal, 64.6%; with TK-10 renal it was 68.7%; with ACHN renal it was 24.3%. Also, the growth with CAKI-1 renal was 19.3%; in the test with A498 renal it was 116%; with MOLT-4 leukemia, -16.8% (active); in the test with OVCAR-8 ovarian, -5.77% (active); with OVCAR-5 ovarian, 38.3%; with OVCAR-4 ovarian it was 32.3%. Further, the growth with SK-OV-3 ovarian was 97.4%; in the test with IGROV1 ovarian it was 69.6%; in the test with OVCAR-3 ovarian, -9.88% (active); in the test with HS 578T breast, 12%; with NCI/ADR-RES ovarian, 51%.

As for `O=C(COc1cccc(/C=C2/Oc3ccccc3C2=O)c1)Nc1nccs1`, the growth in the test on SK-MEL-2 melanoma is -32.2% (active); in the test on EKVX NSCLC, 74.7%; with SN12C renal it was 70.3%; with UO-31 renal it was -53.2% (active); in the test on TK-10 renal it was 83.7%; in the test on ACHN renal, 112%. The growth was 37% in the test on CAKI-1 renal; 93.9% in the test on A498 renal; 28.4% in the test on MOLT-4 leukemia; -53.8% (active) with SR leukemia; -53.2% (active) with RPMI-8226 leukemia; 86.6% with OVCAR-5 ovarian. The growth in the test with OVCAR-4 ovarian is 87.5%; in the test with SK-OV-3 ovarian it was 266%; in the test on IGROV1 ovarian it was -35% (active); with OVCAR-3 ovarian, 220%; with HS 578T breast it was 88.6%; in the test on NCI/ADR-RES ovarian, 83.3%.

For `O=C(CNC1C2CC3CC(C2)CC1C3)Sc1nnc2sc3ccccc3n12` (stereo not drawn), the growth in the test with SK-MEL-2 melanoma is 108%; in the test with EKVX NSCLC, 93%; with SN12C renal it was 101%; in the test on UO-31 renal, 78.3%; in the test on TK-10 renal, 127%; with ACHN renal, 100%. For the same molecule, the growth was 76.4% with CAKI-1 renal; 107% in the test with A498 renal; 86.1% in the test with CCRF-CEM leukemia; 97.3% in the test on RPMI-8226 leukemia; 100% in the test with OVCAR-5 ovarian; 87.6% in the test on OVCAR-4 ovarian. The growth in the test with SK-OV-3 ovarian was 94.2%; in the test on IGROV1 ovarian, 104%; with OVCAR-3 ovarian, 98.2%; with HS 578T breast, 89.5%; in the test with NCI/ADR-RES ovarian it was 99.2%.

As to `Nc1nc2c(c3ncccc13)C(c1cccc(Br)c1)Cc1ncccc1-2` (stereo not drawn), the growth in the test on SK-MEL-2 melanoma was 3.12% (active); in the test on EKVX NSCLC, 41%; in the test with SN12C renal, 34.4%; in the test on UO-31 renal it was 33.8%; with TK-10 renal, 35.2%; with ACHN renal, 43%. In addition, the growth is 41.4% with CAKI-1 renal; 8.84% (active) with CCRF-CEM leukemia; 7.86% (active) in the test on MOLT-4 leukemia; 2.96% (active) in the test with SR leukemia; 34% with RPMI-8226 leukemia; 26.6% with OVCAR-8 ovarian. The growth with OVCAR-5 ovarian was 50.6%; in the test on OVCAR-4 ovarian, 58%; in the test on SK-OV-3 ovarian, 16.5%; in the test with IGROV1 ovarian, 42%; with OVCAR-3 ovarian, -8.61% (active); in the test on HS 578T breast, 37.2%. Further, the growth in the test with NCI/ADR-RES ovarian is 11.4%.

On to `C=C1CCC2C3(C)COC(c4ccc(OC)cc4Br)OC3CCC2(C)C1/C=C/C1=CCOC1=O` (stereo not drawn), for which the growth is 81.2% with SK-MEL-2 melanoma; 44.2% with EKVX NSCLC; 79.8% in the test with SN12C renal; 54.2% in the test on UO-31 renal; 83.9% in the test on TK-10 renal; 81.1% in the test on ACHN renal. Moreover, the growth was 74.3% with CAKI-1 renal; 72.2% in the test on A498 renal; 55.7% with MOLT-4 leukemia; 7.47% (active) in the test with RPMI-8226 leukemia; 79.3% in the test on OVCAR-8 ovarian; 98.3% with OVCAR-5 ovarian. The growth with OVCAR-4 ovarian was 67.9%; with SK-OV-3 ovarian it was 97.5%; in the test with IGROV1 ovarian it was 79.8%; in the test on OVCAR-3 ovarian, 80.8%; with HS 578T breast, 94.7%; in the test with NCI/ADR-RES ovarian, 68.6%.

Regarding `CCN(CC)C12CCCCC1(C)C(C#N)(C#N)C(C#N)=C(N)O2` (stereo not drawn), the growth in the test on SK-MEL-2 melanoma was 112%; with EKVX NSCLC it was 89.3%; with SN12C renal it was 97.5%; in the test with UO-31 renal, 82.7%; in the test on TK-10 renal, 93.2%; in the test on ACHN renal, 106%. For the same molecule, the growth in the test with CAKI-1 renal is 91.8%; in the test on A498 renal, 122%; with MOLT-4 leukemia, 108%; with SR leukemia, 92.7%; with OVCAR-8 ovarian, 93.4%; in the test on OVCAR-5 ovarian it was 101%. For the same molecule, the growth in the test with OVCAR-4 ovarian was 100%; in the test with IGROV1 ovarian, 111%; with OVCAR-3 ovarian, 98.3%; in the test on HS 578T breast it was 120%; in the test with NCI/ADR-RES ovarian it was 101%.

In the case of `CN1CCN(Cc2ccc(NC(=O)c3[nH]ncc3Nc3ncnc4sccc34)cc2)CC1`, the growth with SK-MEL-2 melanoma is 7.08% (active); in the test on EKVX NSCLC, 16.1%; in the test with SN12C renal it was 4.54% (active); in the test on UO-31 renal, 14.8%; in the test on TK-10 renal, 16.3%; in the test on ACHN renal it was 1.08% (active). The growth was 6.37% (active) with CAKI-1 renal; -35.5% (active) with A498 renal; 8.16% (active) in the test with CCRF-CEM leukemia; -4.38% (active) in the test on RPMI-8226 leukemia; 12% with OVCAR-8 ovarian; 21.2% with OVCAR-5 ovarian. The growth in the test with OVCAR-4 ovarian was 10.2%; in the test on SK-OV-3 ovarian, 31.4%; in the test on IGROV1 ovarian, 23.6%; in the test with OVCAR-3 ovarian it was 3.42% (active); in the test with HS 578T breast, -2.25% (active); in the test on NCI/ADR-RES ovarian it was 16.4%.
